# From ChEMBL document CHEMBL3988442, “University of Dundee, Small-Polar-MMV Screening Library” (2021)
# Columns and labels:
# [1] = biological target: T1, Aspartate--tRNA(Asp/Asn) ligase (Mycobacterium tuberculosis (strain ATCC 25618 / H37Rv)) (UniProt P9WFW3); assay: Assay for Asp RNA synthetase-1 from Mycobacterium tuberculosis; type: functional; set-up: scale not given: direction of the effect not stated beside the values; conditions: 30 µM; further: in the data most compounds retested in dose-response had high values
# T1 sequence (whole entry): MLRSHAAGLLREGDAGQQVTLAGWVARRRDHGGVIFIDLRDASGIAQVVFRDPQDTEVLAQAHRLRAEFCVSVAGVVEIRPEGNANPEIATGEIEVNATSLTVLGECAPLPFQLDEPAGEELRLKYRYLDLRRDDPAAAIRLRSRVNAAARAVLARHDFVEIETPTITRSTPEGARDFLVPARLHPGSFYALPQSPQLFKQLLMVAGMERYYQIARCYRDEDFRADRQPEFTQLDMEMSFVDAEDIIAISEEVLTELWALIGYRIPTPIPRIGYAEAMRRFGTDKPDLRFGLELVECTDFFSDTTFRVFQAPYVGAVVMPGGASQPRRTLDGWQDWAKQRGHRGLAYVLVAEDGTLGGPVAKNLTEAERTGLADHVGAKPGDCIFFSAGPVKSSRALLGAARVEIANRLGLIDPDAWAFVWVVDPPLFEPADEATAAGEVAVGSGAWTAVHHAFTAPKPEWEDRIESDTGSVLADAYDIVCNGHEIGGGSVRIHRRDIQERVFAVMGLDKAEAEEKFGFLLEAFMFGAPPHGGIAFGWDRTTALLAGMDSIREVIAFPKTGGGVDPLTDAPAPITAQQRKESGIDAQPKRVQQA
# [2] = biological target: Shiga toxin 2 (Escherichia coli O157:H7) (UniProt P09385+P09386); assay: E. coli 0.157:H7 Shiga Toxin SOP - stx2 screening assay; type: functional; set-up: scale not given: direction of the effect not stated beside the values; conditions: 30 µM
Structure (SMILES),Percent Effect [1] [%],Percent Effect [2] [%]
CCCNC(=O)c1cc2c(c3ccccc3n2C)n1C(=O)N(C)C,2.3,-2.9
Cc1ccccc1CNC(=O)Cc1c(C)nc2cc(=O)[nH]n2c1C,-0.856,17.8
O=C(c1ccncn1)N1CCO[C@H]2[C@@H](OCc3cccnc3)CC[C@@H]21,5.42,-37.5
CC(NC(=O)NCCCc1n[nH]c(N)c1C#N)c1cccs1 (stereo not given),-7.85,-34.7
Cc1cc(N2CCCN(C(=O)Cc3csc(C)n3)CC2)ccn1,0.502,3.59
NC(=O)C1CCN(c2nc3nccc(-c4ccccn4)c3c(=O)[nH]2)CC1,1.02,2.69
Cc1ccoc1-c1nnc(CN2CCCC(Cn3cncn3)C2)o1 (stereo not given),1.01,-16.9
O[C@H]1[C@H](n2cc(-c3ccccc3)nn2)c2ccccc2C12CCNCC2,6.77,-10.9
Cc1ccsc1C(=O)N1Cc2ccccc2C2(CCN(C)CC2)C1,5.26,5.47
CC(C)CC(=O)N1CCN(C(=O)N(C)C)CC2(CC(=O)N(C)C2)C1 (stereo not given),1.73,1.92
O=C(NC1CCC1)[C@@H]1CCO[C@@H]2CCN(CCc3ccccc3)C[C@H]21,-2.94,-26.8
CCCn1[nH]cc/c1=N\C(=O)CN1CCc2cnc(CC)nc2C1,5.8,-6.51
Cc1nnc(N2CCOC(Cn3cccn3)C2)c(C#N)c1C (stereo not given),3.88,19.5
Cc1c(C(=O)N2CCCC2c2cnn(C)c2)nnn1-c1ccccc1 (stereo not given),-1.92,-11.8
CCCNC(=O)CNc1cc(C(=O)N2CCSCC2)ccc1C,-2.64,-9.17
CCSCC(C)NCc1nncn1C1CCCCC1 (stereo not given),1.39,13.1
Cc1cnn(CC2CN(c3ncnc4ccsc34)CCO2)c1 (stereo not given),-1.51,-0.262
CCS(=O)(=O)c1ccccc1N1CCC(NC(=O)c2ccc[nH]2)CC1,-2.04,9.33
COc1ccc(NC(=O)Cn2nc(C)c(C)cc2=O)cc1OC,-0.123,-13.1
NS(=O)(=O)N1CCc2ccc(NC(=O)Cc3ccc(F)cc3)cc21,-5.84,-15
Cc1cccc(-c2nc(CN(Cc3cccs3)CC3CCCO3)no2)c1 (stereo not given),-0.626,-5.45
Cc1nc(O)c2nnn(C[C@H]3CCCN3C(=O)C(C)(C)C)c2n1,5.78,-7.47
O=C(C1CCCC1)N1CCN(Cc2nc(-c3ccco3)no2)CC1,-3,-10.1
COCCc1noc(CN2CCN(CC(O)c3ccccc3)CC2)n1 (stereo not given),-1.47,4.32
CNc1nc(C)c(C(=O)N2CCCCC2CN2CCCCCC2)s1 (stereo not given),1.75,1.34

Structure (SMILES),Percent Effect [1] [%],Percent Effect [2] [%]
O=C(C1SCCc2sccc21)N1CCC(O)CC1 (stereo not given),5.25,-25.1
Cc1ccc(N2CC[C@H]3C[C@@H](C(=O)N4CCOCC4)O[C@H]3C2)nn1,0.749,12.8
COc1cc(C)nc(N2CCN(C(=O)c3ccc[nH]3)CC2)n1,1.55,11.2
c1nc(CCC2CCCN2)cc(N2CCCOCC2)n1 (stereo not given),-5.88,-10.1
Cc1ccc(CN2CCC3(CC2)OC(C(=O)N(C)C)c2ccccc23)o1 (stereo not given),3.43,-27.1
CC(C)C(=O)N1CCCC(c2ncncc2-c2ccncc2)C1 (stereo not given),-3.04,-34.6
Cc1cnc2c(S(=O)(=O)NCC3CCS(=O)(=O)C3)cccc2c1 (stereo not given),3.04,-5.77
Cc1cc(C)n(CC(C)CNC(=O)[C@@H](C)NC(=O)OC(C)(C)C)n1 (stereo not given in full),-1.38,9.62
CN1CCC(Oc2ccc(NC(=O)c3cccc(Cl)c3)cc2)CC1,-0.327,-51
COc1c(C2CCCN2CC(=O)Nc2cc(C)no2)c(C)nn1C (stereo not given),2.74,12.9
CCOCCCNC(=O)c1ccccc1S(C)(=O)=O,-2.28,0.226
COc1cc(S(=O)(=O)N2CCCc3ccccc32)cc(C(=O)O)c1OC,7.13,-8.55
Cc1cc(N2CCCCCC2)n2nc(C)c(C)c2n1,0.167,19.6
COc1ccccc1N1CCC(CNCc2cccc(C#N)c2)C1 (stereo not given),13.3,2
COc1ccc(CC(=O)N2CCc3nnc(N(C)C)cc3C2)cc1F,2.43,-57.1
CC(NC(=O)C1=NN(C)C(=O)CC1)c1ccc(F)cc1F (stereo not given),-4.46,-6.55
CC(C)c1nc(CN(C)C2CCN(Cc3nc(C4CC4)no3)C2)no1 (stereo not given),5.06,-26.4
CCOC(=O)N1CCN(C(=O)CCn2ccc3c(OC)cccc32)CC1,0.389,-14.3
CN(CCc1ccccc1)Cc1cc(C(=O)N2CCN(C)C(=O)C2)no1,-2.28,-18.1
COc1ccc(CNCc2ccnc(N3CCOCC3)c2)cc1OC,-2.66,-52.5
Cc1cc(NC(=O)C(C)N2CCCN(c3nccs3)CC2)on1 (stereo not given),-2.75,4.75
CCC(C)(NCC(=O)Nc1nc(C)cs1)c1nc(C)cs1 (stereo not given),2.89,-28.4
CC(C)N(C)C(=O)C1=NOC2(CCN(C(=O)c3ccc(Cl)cc3)C2)C1 (stereo not given),1.19,-2.21
COCc1cccc(C(=O)N2CCCCC2c2nccs2)c1 (stereo not given),-3.8,18.2
CCc1[nH]ncc1C(=O)N1CCCN(Cc2cnn(C)c2)CC1,-0.259,17.2

Structure (SMILES),Percent Effect [1] [%],Percent Effect [2] [%]
O=C(NCCOc1ccc(Cl)cc1)N1CCS(=O)(=O)CC1,-4.21,5.32
c1ccc(Cn2ccnc2CN2CCOC(Cn3cccn3)C2)cc1 (stereo not given),-3.22,8.78
O=C(c1ccnnc1)N1CCC2(CC1)CC(N1CCOCC1)C2,2.89,-0.921
CN(Cc1ccc2c(c1)OCCO2)C(=O)Cn1ccccc1=O,-7.28,-21.6
CC(C)Sc1ncccc1C(=O)NCc1ccc(CS(C)(=O)=O)cc1,-3.16,13.1
CNC(=O)CS(=O)(=O)Cc1cc(Cl)c2c(c1)OCCCO2,0.857,0.921
Cc1c[nH]cc1C(=O)N1CCN(CCc2cccs2)CC1,-4.34,-33.2
CC(C)c1noc(CN(Cc2ccccc2F)C2CC2)n1,12.6,-59.6
Cc1cc(NC(=O)NCc2cccnc2OC(C)C)n(C)n1,5.63,-9.92
COCCN1CCOCC2(CCCN(Cc3ccc(C)o3)C2)C1 (stereo not given),-0.582,-6.63
O=C(C(CNCc1ccsc1)c1ccccc1)N1CCOCC1 (stereo not given),4.13,-22.6
O=C(NCC(=O)N1CCCCC1)c1ccc(Cl)cc1I,0.257,1.85
Cc1nc(CN2CCCC(CCc3c(F)cccc3F)C2)c[nH]1 (stereo not given),-1.36,-14.3
CC1(C(=O)N2CCOCC2)CN(Cc2ccccn2)CCO1 (stereo not given),8.77,-6.1
CCc1nc2n(n1)CC(NCc1nc(C)ccc1O)CC2 (stereo not given),-1.83,11.7
CC(C)c1nnc2n1CCN(C(=O)c1ccc(CN(C)C)cc1)C2,-0.75,17.3
Cc1ccccc1-c1cc(NC(=O)CC(C)C)n(CCO)n1,-0.569,-1.82
CC(=O)N1CCCC(c2ccc(Nc3nc(C)cc(C)n3)cn2)C1 (stereo not given),-1.31,3.11
Cc1cnn(CC2CCCN2C(=O)c2ccc(OC(C)C)nc2)c1 (stereo not given),-4.48,-35
O=C(NC1CC1)c1ccc2ccc(N3CCN(CC4CC4)CC3)n2c1,-1.8,-80.6
N#Cc1cccc(N2CC3(CCN(C(=O)c4cccnc4)C3)CC2=O)c1 (stereo not given),2.09,-13.7
COc1cccc(S(=O)(=O)NC2CNC(=O)C2)c1 (stereo not given),-3.48,3.09
Cn1cnc2c1CCN(Cc1noc(-c3ccccc3)n1)C2,3.96,12.6
Cc1noc(CN(Cc2ccc3c(c2)OCO3)C2CCCC2)n1,1.87,30.6
CCOCC1CN(C(=O)N(C)C)Cc2nn(C)cc21 (stereo not given),7.75,-4.03

Structure (SMILES),Percent Effect [1] [%],Percent Effect [2] [%]
O=C(NCC1CCS(=O)(=O)C1)c1sccc1-c1ccc(F)cc1 (stereo not given),-1.09,-3.87
CCOCCCn1c(NC(=O)c2cnn(C)c2)nc2ccccc21,-2.49,22.6
O=C(N1CCCO1)[C@@]12CCO[C@@H]1CCN(Cc1ccccc1)C2,-1.34,-5.88
CCCN1C(=O)CC(N2CCN(c3ccc(F)cc3)CC2)C1=O (stereo not given),5.99,-15.7
O=C(c1ccc(Cl)o1)N1CCCC(c2cc(C(F)(F)F)[nH]n2)C1 (stereo not given),3.23,38.7
CCOc1cccc2c1OCC(C(=O)NS(=O)(=O)c1ccc(C)s1)=C2,4.55,2.64
COCC1CC2(CCN(Cc3ccc(OC)cc3)CC2)CN1C(C)C (stereo not given),-1.24,1.66
CN(Cc1cccc(F)c1)C1CCN(CCc2ccccn2)CC1,-3.32,-8.85
Cc1nc(C)n(CC2CN(CCOc3ccccc3F)CCO2)n1 (stereo not given),-0.955,9.47
CN(Cc1nnc(-c2ccco2)o1)CC1CCCN1c1cccnn1 (stereo not given),7.29,11.7
CCN1CCC(NC(=O)CN2CCCC2Cn2nc(C)cc2C)CC1 (stereo not given),-0.781,17.1
Nc1cc2c(nn1)CCN(C(=O)c1cccc3c1OCCO3)C2,3.34,-28.6
COc1ccc2cc(C(=O)N3CCCCC3Cn3cccn3)[nH]c2c1 (stereo not given),-2.15,16.3
CN(C)C(=O)N1CCN(Cc2nnc(C(C)(C)C)o2)CC1,-2.73,3.28
CCOCCNc1nc(C2CCCC2)nc2c1cnn2C,5.12,1.57
CC1Cc2ccccc2N1Cc1occc1C(=O)OCC(N)=O (stereo not given),-3.97,-1.38
CN(C(=O)C1CCCCC1)[C@@H]1CCC[C@@H](N2CCOCC2)[C@@H]1O,0.61,-11.6
CCn1nc(C)cc1C(=O)Nc1cc(F)ccc1OCC1CCCO1 (stereo not given),-3.81,34.1
Cc1nc(NC2CCCC2)cc(C2CCN2C(=O)c2cccnc2)n1 (stereo not given),2.75,2.33
Cn1ccc(C(=O)N2CCC[C@]3(C[C@@H](OCc4ccccn4)CO3)C2)n1,-1.05,-3.97
CNC(=O)[C@H]1C[C@@H]2CN(S(=O)(=O)c3ccccc3)C[C@@H]2N1C,-3.51,-39.6
Cc1nnc2n1CCN(C(C(=O)NC1CC1)c1ccccc1)C2 (stereo not given),-4.48,15.2
CC(C)C(=O)NCC(=O)N(C)C1CCCN(C2Cc3ccccc3C2)C1 (stereo not given),1.1,0.34
COc1cccc(OCCNCc2c(C)nn(C)c2N(C)C)c1,-1.97,19.6
Cc1cc(C)cc(C2(C(=O)N3CCCC(n4cncn4)C3)CC2)c1 (stereo not given),0.962,26.6
